The results in this text go back to PubChem BioAssay (NCI).

This is part of a sample that, as a whole, favours compounds with a hit. Of some 79,000 tested, about 15% had one in any assay. Values without a mark were called inactive. Active and inactive are the calls of the source. No stated cut-off is given here; in the data, active means growth inhibition above about 70%; inactive means the rest.

A short description of experiment [1]: NCI Yeast Anticancer Drug Screen. Data for the rad50 strain (AID 155).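 Further: 0% = growth of vehicle-only cultures of the same strain.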 The conditions noted are these: S. cerevisiae rad50 strain growth inhibition, active compounds read high. The method in brief: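 Readout: growth inhibition relative to vehicle-treated cultures. Compound exposure was carried out in a genetically defined yeast strain deficient in DNA damage repair.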

Experiment [2] can be described thus: NCI Yeast Anticancer Drug Screen. Data for the mec2-1 strain (AID 157). The conditions noted are these: S. cerevisiae mec2-1 strain, active compounds read high. In outline:
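Using mec2-1 yeast: add compound, measure growth, express inhibition versus vehicle-treated cultures.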

Experiment [3] in a line: NCI Yeast Anticancer Drug Screen. Data for the sgs1 mgt1 strain (AID 161).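 Further: 0% = growth of cultures given vehicle only.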 The conditions noted are these: S. cerevisiae sgs1 mgt1 strain, active compounds read high. In outline: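 Percent growth inhibition was derived by comparing compound-exposed mutant yeast with vehicle-exposed cultures. The strain carries alterations in DNA damage repair.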
The nature of experiment [4]: NCI Yeast Anticancer Drug Screen. Data for the cln2 rad14 strain (AID 165).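 Further: 0% = growth equal to vehicle treated cultures.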 The conditions noted are these: S. cerevisiae cln2 rad14 strain, active compounds read high. The method in brief: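 Yeast strain cln2 rad14, bearing defects in cell cycle control and DNA repair, serves as the test system; values reflect growth inhibition compared with vehicle.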
Experiment [5] in a line: NCI Yeast Anticancer Drug Screen. Data for the bub3 strain (AID 167). The conditions noted are these: S. cerevisiae bub3 mutant strain, active compounds read high. The method in brief:
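Readout: yeast growth inhibition, expressed relative to vehicle-only wells. The test organism is a mutant strain from a panel with lesions in DNA repair or checkpoint genes.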

Experiment [6] can be described thus: NCI Yeast Anticancer Drug Screen. Data for the mlh1 rad18 strain (AID 175). The conditions noted are these: S. cerevisiae mlh1 rad18 strain growth inhibition, active compounds read high. The method in brief: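 Steps: expose repair-defective yeast to compound; measure growth; express inhibition against vehicle-treated controls.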
Setting [7] is: at 5.0 µM (retest, dose inferred, filed as 0.5).
The mark [8] stands for this setting: at 50.0 µM (retest, dose inferred, filed as 5.0).

On to `COC(=O)CNC(=O)C(F)(F)F`, for which the growth inhibition in experiment [1] (setting [7]) was -160%; in experiment [1] (setting [8]) it was -152%; in experiment [1] (at 50.0 µM) it was 81.8% (active); in experiment [2] (setting [7]), -47%; in experiment [2] (setting [8]), -49%; in experiment [2] (at 50.0 µM) it was 68.1%. Further, the growth inhibition in experiment [3] (setting [7]) was -61%; in experiment [3] (setting [8]), -58%; in experiment [3] (at 50.0 µM), 71.7% (active); in experiment [4] (setting [7]) it was -61%; in experiment [4] (setting [8]) it was -66%; in experiment [4] (at 50.0 µM), 75.6% (active). Further, the growth inhibition in experiment [5] (setting [7]) was -65%; in experiment [5] (setting [8]) it was -73%; in experiment [5] (at 50.0 µM), 59.1%; in experiment [6] (setting [7]) it was -141%; in experiment [6] (setting [8]) it was -111%; in experiment [6] (at 50.0 µM), 80.5% (active).
As for `O=C1OC(c2ccc3c(c2)OCO3)Sc2ccccc21` (configuration not stated), the growth inhibition in experiment [1] (setting [7]) was 11%; in experiment [1] (setting [8]), 24%; in experiment [1] (at 50.0 µM), 30.1%; in experiment [2] (setting [7]) it was -4%; in experiment [2] (setting [8]) it was -9%; in experiment [2] (at 50.0 µM), 9.85%. Besides, the growth inhibition was 1% in experiment [3] (setting [7]); 10% in experiment [3] (setting [8]); 23.4% in experiment [3] (at 50.0 µM); -2% in experiment [4] (setting [7]); 4% in experiment [4] (setting [8]); -2.5% in experiment [4] (at 50.0 µM). The growth inhibition was 9% in experiment [5] (setting [7]); 52% in experiment [5] (setting [8]); 68.3% in experiment [5] (at 50.0 µM); -6% in experiment [6] (setting [7]); 27% in experiment [6] (setting [8]); 25.8% in experiment [6] (at 50.0 µM).
Take `CCCCN(CCCC)CC(O)Cc1cc2ccccc2c2ccccc12` (configuration not stated): the growth inhibition is 0% in experiment [1] (setting [7]); 65% in experiment [1] (setting [8]); 90.7% (active) in experiment [1] (at 50.0 µM); 1% in experiment [2] (setting [7]); 44% in experiment [2] (setting [8]); 48.6% in experiment [2] (at 50.0 µM). In addition, the growth inhibition is -4% in experiment [3] (setting [7]); 92% (active) in experiment [3] (setting [8]); 99.1% (active) in experiment [3] (at 50.0 µM); -7% in experiment [4] (setting [7]); 42% in experiment [4] (setting [8]); 62.6% in experiment [4] (at 50.0 µM). The growth inhibition in experiment [5] (setting [7]) is 0%; in experiment [5] (setting [8]), 47%; in experiment [5] (at 50.0 µM) it was 94.4% (active); in experiment [6] (setting [7]), 18%; in experiment [6] (setting [8]), 91% (active); in experiment [6] (at 50.0 µM), 98.4% (active).
In the case of `OCC1(O)OCC(O)C(O)C1O` (configuration not stated), the growth inhibition in experiment [1] (setting [7]) is -3%; in experiment [1] (setting [8]) it was 72% (active); in experiment [1] (at 50.0 µM), 74.7% (active); in experiment [2] (setting [7]), -2%; in experiment [2] (setting [8]), 68%; in experiment [2] (at 50.0 µM) it was 80% (active). The growth inhibition was 0% in experiment [3] (setting [7]); 60% in experiment [3] (setting [8]); 72.7% (active) in experiment [3] (at 50.0 µM); 7% in experiment [4] (setting [7]); 29% in experiment [4] (setting [8]); 58.8% in experiment [4] (at 50.0 µM). For the same molecule, the growth inhibition in experiment [5] (setting [7]) is 1%; in experiment [5] (setting [8]) it was 69%; in experiment [5] (at 50.0 µM), 72.1% (active); in experiment [6] (setting [7]), -1%; in experiment [6] (setting [8]) it was 81% (active); in experiment [6] (at 50.0 µM), 79.5% (active).
In the case of `CCC/C(C)=N/NC(=S)SC`, the growth inhibition in experiment [1] (setting [7]) is 70% (active); in experiment [1] (setting [8]), 95% (active); in experiment [1] (at 50.0 µM) it was 96.8% (active); in experiment [2] (setting [7]), 38%; in experiment [2] (setting [8]), 95% (active); in experiment [2] (at 50.0 µM) it was 90.5% (active). Moreover, the growth inhibition is 27% in experiment [3] (setting [7]); 96% (active) in experiment [3] (setting [8]); 94.2% (active) in experiment [3] (at 50.0 µM); 6% in experiment [4] (setting [7]); 84% (active) in experiment [4] (setting [8]); 77.5% (active) in experiment [4] (at 50.0 µM). Also, the growth inhibition in experiment [5] (setting [7]) is 65%; in experiment [5] (setting [8]) it was 94% (active); in experiment [5] (at 50.0 µM) it was 96.7% (active); in experiment [6] (setting [7]), 72% (active); in experiment [6] (setting [8]) it was 95% (active); in experiment [6] (at 50.0 µM) it was 96.3% (active).
In the case of `CN(C)N=Nc1ccc(NC(N)=O)cc1`, the growth inhibition in experiment [1] (setting [7]) was 33%; in experiment [1] (setting [8]), 78% (active); in experiment [1] (at 50.0 µM), 43.8%; in experiment [2] (setting [7]), 16%; in experiment [2] (setting [8]), 43%; in experiment [2] (at 50.0 µM), 65.3%. Further, the growth inhibition in experiment [3] (setting [7]) is 38%; in experiment [3] (setting [8]) it was 45%; in experiment [3] (at 50.0 µM), 12.6%; in experiment [4] (setting [7]) it was 38%; in experiment [4] (setting [8]), 51%; in experiment [4] (at 50.0 µM), 23.3%. The growth inhibition was 42% in experiment [5] (setting [7]); 50% in experiment [5] (setting [8]); 67.7% in experiment [5] (at 50.0 µM); 25% in experiment [6] (setting [7]); 58% in experiment [6] (setting [8]); 81.2% (active) in experiment [6] (at 50.0 µM).
With `Cc1nc2c(Cl)cccc2c2ccccc12`, the growth inhibition in experiment [1] (setting [7]) was 14%; in experiment [1] (setting [8]), 94% (active); in experiment [1] (at 50.0 µM) it was 94.2% (active); in experiment [2] (setting [7]), 4%; in experiment [2] (setting [8]), 93% (active); in experiment [2] (at 50.0 µM), 85.7% (active). The growth inhibition in experiment [3] (setting [7]) was 5%; in experiment [3] (setting [8]), 95% (active); in experiment [3] (at 50.0 µM) it was 87.5% (active); in experiment [4] (setting [7]), -10%; in experiment [4] (setting [8]), 95% (active); in experiment [4] (at 50.0 µM) it was 88% (active). The growth inhibition in experiment [5] (setting [7]) was -1%; in experiment [5] (setting [8]), 95% (active); in experiment [5] (at 50.0 µM) it was 93.4% (active); in experiment [6] (setting [7]), 18%; in experiment [6] (setting [8]), 98% (active); in experiment [6] (at 50.0 µM) it was 94.5% (active).
With `O=[N+]([O-])/C(Cl)=C(\Nc1ccccc1)C(Cl)=C(Cl)Cl`, the growth inhibition is 55% in experiment [1] (setting [7]); 99% (active) in experiment [1] (setting [8]); 88.2% (active) in experiment [1] (at 50.0 µM); 82% (active) in experiment [2] (setting [7]); 99% (active) in experiment [2] (setting [8]); 92.2% (active) in experiment [2] (at 50.0 µM). The growth inhibition in experiment [3] (setting [7]) was 73% (active); in experiment [3] (setting [8]) it was 99% (active); in experiment [3] (at 50.0 µM) it was 88.8% (active); in experiment [4] (setting [7]) it was 64%; in experiment [4] (setting [8]), 99% (active); in experiment [4] (at 50.0 µM), 90.9% (active). Further, the growth inhibition in experiment [5] (setting [7]) was 76% (active); in experiment [5] (setting [8]), 99% (active); in experiment [5] (at 50.0 µM), 90.4% (active); in experiment [6] (setting [7]), 83% (active); in experiment [6] (setting [8]) it was 99% (active); in experiment [6] (at 50.0 µM), 85.1% (active).
Consider `S=C(Nc1cc(Cl)c(Cl)cc1Cl)SCc1ccccc1`, for which the growth inhibition in experiment [1] (setting [7]) is 14%; in experiment [1] (setting [8]), 97% (active); in experiment [1] (at 50.0 µM), 98.7% (active); in experiment [2] (setting [7]), 8%; in experiment [2] (setting [8]), 99% (active); in experiment [2] (at 50.0 µM), 99.3% (active). Also, the growth inhibition in experiment [3] (setting [7]) is 30%; in experiment [3] (setting [8]) it was 99% (active); in experiment [3] (at 50.0 µM), 99.2% (active); in experiment [4] (setting [7]), 12%; in experiment [4] (setting [8]), 98% (active); in experiment [4] (at 50.0 µM), 97.8% (active). The growth inhibition is 39% in experiment [5] (setting [7]); 99% (active) in experiment [5] (setting [8]); 99.2% (active) in experiment [5] (at 50.0 µM); 55% in experiment [6] (setting [7]); 99% (active) in experiment [6] (setting [8]); 99% (active) in experiment [6] (at 50.0 µM).
